Records with an inconclusive call do not appear. Activity calls are given as the source filed them. Unless noted, the call rests on the fitted dose curve.
Experiments:
[1] = Nuclear factor erythroid 2-related factor 2/antioxidant responsive element (Nrf2/ARE) small molecule agonists: qHTS cell viability counter screen in human keratinocytes (AID 1919968; active means well fitted curve in the direction sought with a large enough effect in the repeat runs; an effect the other way counts as inactive or inconclusive; further: nearly all actives have a fitted effect of over 55% in size)
Outline: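 CellTiter-Fluor fluorescence, read 1 h after reagent, gave viability in the same wells as the ARE-luciferase assay. KeratinoSens cells (1,500/well) had 23 h compound exposure at 37 C/5% CO2 following 5 h plating.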

[2] = Nuclear factor erythroid 2-related factor 2/antioxidant responsive element (Nrf2/ARE) small molecule agonists: luciferase reporter gene qHTS assay in human keratinocytes (AID 1919969); further: nearly all actives have a fitted effect of over 35% in size
[3] = molecular target: Gonadotropin-releasing hormone receptor (Homo sapiens) (UniProt P30968); test: Human gonadotropin-releasing hormone receptor (GnRHR) small molecule agonists, calcium flux assay in GnRHR-HEK293 cells (AID 1920063); further: nearly all actives have a fitted effect of over 35% in size
Outline: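 Agonist mode: compounds at 15 concentrations, in triplicate, went onto calcium dye-loaded GnRHR-HEK293 cells. Intracellular calcium was then followed as 480/540 nm fluorescence at 1 s intervals over 3 min.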

[4] = molecular target: KiSS-1 receptor (Homo sapiens) (UniProt Q969F8); test: Human kisspeptin (KISS1R) small molecule agonists, calcium flux assay in KISS1R-HEK293 cells (AID 1920064; active means well fitted curve in the direction sought with a large enough effect in the repeat runs; an effect the other way counts as inactive or inconclusive)
Outline: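 Agonist mode: intracellular calcium rise tracked at 1 s intervals over 3 min (480/540 nm) immediately after compound addition to dye-loaded KISS1R-HEK293 stable cells. Each compound tested at 15 concentrations in triplicate.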

[5] = G protein-coupled receptor (GPCR) small molecule agonists, calcium flux assay: HEK293 wild type cell line counter screen (AID 1920065)
Outline: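 Calcium flux counter screen: compound added in agonist mode at 15 concentrations in triplicate to dye-loaded parental HEK293 cells. Fluorescence (480/540) read kinetically for 3 min; ATP served as positive control.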

[6] = p53 small molecule agonists, cell-based qHTS assay with human liver microsomes (AID 1963577);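 further: p53 response element beta-lactamase reporter cells with liver microsomes plus NADPH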
Outline: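 In this qHTS, p53 response-element beta-lactamase cells receive test compound together with a microsome/NADPH activating system (0.5 mg/mL final each) and are incubated 16 h at 37 C before LiveBLAzer fluorescence detection.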

[7] = p53 small molecule agonists, cell-based qHTS assay with rat liver microsomes (AID 1963578)
Outline: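 Agonist mode in p53RE-bla reporter cells, with compounds co-incubated 16 h at 37 C alongside 0.5 mg/mL rat liver microsomes and 0.5 mg/mL NADPH (final), followed by a 2 h LiveBLAzer detection step.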

[8] = p53 small molecule agonists, cell-based qHTS assay with human liver microsomes: qHTS cell viability counter screen (AID 1963579); further: nearly all actives have a fitted effect of over 45% in size
Outline: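 Metabolically activated exposure: compounds, human liver microsomes and NADPH (0.5 mg/mL final apiece) were added to p53RE-bla cells seeded 5 h earlier, left 16 h at 37 C, and then assessed for viability by CellTiter-Glo luminescence.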

[9] = p53 small molecule agonists, cell-based qHTS assay with rat liver microsomes: qHTS cell viability counter screen (AID 1963580); further: nearly all actives have a fitted effect of over 45% in size
Outline: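 Rat liver microsome (0.5 mg/mL final) and NADPH (0.5 mg/mL final) co-incubation with compounds for 16 h at 37 C on HCT-116 p53RE-bla cells; cytotoxicity taken from intracellular ATP luminescence.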

[10] = p53 small molecule agonists, cell-based qHTS assay: qHTS cell viability counter screen (AID 1963581); further: nearly all actives have a fitted effect of over 45% in size
Outline: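 Counter screen read by CellTiter-Glo luminescence (ATP content, 30 min at room temperature), run in the same wells as the beta-lactamase reporter read. HCT-116 p53RE-bla cells saw compounds for 16 h at 37 C.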

[11] = p53 small molecule agonists, cell-based qHTS assay (AID 1963582; active means well fitted activation curve with a large enough effect in the signal ratio in the repeat runs, not every such curve was filed as active; the % refers to the signal ratio)
Outline: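 Read-out is beta-lactamase FRET fluorescence after 2 h at room temperature with LiveBLAzer B/G substrate. p53 response element-bla cells were treated 16 h at 37 C with compounds in DMSO, added 5 h after seeding.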

[12] = molecular target: 5-hydroxytryptamine receptor 2A (Homo sapiens) (UniProt P28223); test: 5-hydroxytryptamine receptor 2A (HTR2A) small molecule antagonists, cell-based qHTS assay (AID 1963586); further: nearly all actives have a fitted effect of over 45% in size
Outline: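 CHO cells stably expressing human HTR2A were plated for 18 h at 37 C, then loaded with calcium dye for 1 h. Compounds were preincubated 5 min at room temperature before DOI (4 nM solution) was added. Kinetic fluorescence was read for 3 min.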

[13] = molecular target: 5-hydroxytryptamine receptor 2A (Homo sapiens) (UniProt P28223); test: 5-hydroxytryptamine receptor 2A (HTR2A) small molecule agonists, cell-based qHTS assay (AID 1963587); further: nearly all actives have a fitted effect of over 30% in size
Outline: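 Kinetic calcium-flux fluorescence (2 min, 1 sec intervals) after compound addition in agonist mode. HTR2A-CHO cells were cultured 18 h, then dye-loaded 1 h at 37 C.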

[14] = molecular target: Muscarinic acetylcholine receptor M1 (Homo sapiens) (UniProt P11229); test: Cholinergic receptor muscarinic 1 (CHRM1) small molecule antagonists, cell-based qHTS assay (AID 1963588); further: nearly all actives have a fitted effect of over 40% in size
Outline: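 Compounds were tested at 15 concentrations in three independent runs. Dye-loaded CHRM1-CHO cells were exposed 5 min at room temperature before stimulation by acetylcholine added at 50nM. Intracellular calcium was read kinetically on FDSS for 3 min.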

[15] = molecular target: Muscarinic acetylcholine receptor M1 (Homo sapiens) (UniProt P11229); test: Cholinergic receptor muscarinic 1 (CHRM1) small molecule agonists, cell-based qHTS assay (AID 1963589); further: nearly all actives have a fitted effect of over 35% in size
Outline: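 Agonist-mode calcium-flux screen: compounds at 15 concentrations, three independent runs, were pin-transferred onto dye-loaded human CHRM1-CHO cells. Fluorescence was then recorded kinetically every second over minutes.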

[16] = cAMP Responsive Elements (CRE) small molecule agonists, cell-based qHTS assay (AID 1963590)
Outline: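 Agonist mode: compound added to CRE-bla HEK 293T cells (2,000/well, 18 h after plating) for 3 h at 37 C/5% CO2. Reporter activity detected via FRET beta-lactamase substrate, 2 h room-temperature loading.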

[17] = cAMP Responsive Elements (CRE) small molecule antagonists, cell-based qHTS assay (AID 1963591; active means well fitted inhibition curve with a large enough effect in the signal ratio in the repeat runs, not every such curve was filed as active; the % refers to the signal ratio)
Outline: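 Antagonist mode: compounds are added alongside the adenylyl cyclase activator NKH477 (0.25 uM final) to CRE-bla HEK293T cells for 3 h. LiveBLAzer FRET substrate, 2 h at room temperature, reports bla expression.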

[18] = molecular target: Beta-2 adrenergic receptor (Homo sapiens) (UniProt P07550); test: Adrenergic beta2 receptor (ADRB2) small molecule antagonists, cell-based qHTS assay (AID 1963592); further: series mostly up to about 92 µM; nearly all actives have a fitted effect of over 50% in size
Outline: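 Assay format: CHO-ADRB2 cells, 18-20hr seeding at 37C/5% CO2, then compound plus 1nM isoproterenol agonist mix for 0.5hr RT. Homogeneous time-resolved fluorescence cAMP detection after 1hr, expressed as 665/615 nm ratio.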

[19] = molecular target: D(2) dopamine receptor (Homo sapiens) (UniProt P14416); test: Dopamine D2 receptor (DRD2) small molecule agonists, cell-based qHTS assay (AID 1963594); further: nearly all actives have a fitted effect of over 35% in size
Outline: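 cAMP accumulation in DRD2-HEK293 cells measured by HTRF after 1 h detection; compounds added 10 min before NKH477 (200nM […]) forskolin-analogue stimulation, 30 min at room temperature, with Ro20-1724 present at 0.1 mM final.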

[20] = molecular target: D(2) dopamine receptor (Homo sapiens) (UniProt P14416); test: Dopamine D2 receptor (DRD2) small molecule antagonists, cell-based qHTS assay (AID 1963595; active means well fitted inhibition curve with a large enough effect in the signal ratio in the repeat runs, with a control signal flat; the % refers to the signal ratio)
Outline: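 HEK293 cells stably expressing DRD2, preincubated with 0.1 mM Ro20-1724 and compounds 10 min, were stimulated with 200 nM NKH477 plus 12 nM quinpirole for 30 min at room temperature; cAMP measured by HTRF (665/620 nm).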

Measured: Potency

KiSS-1 receptor (Homo sapiens), sequence (Q969F8 whole entry, looked up): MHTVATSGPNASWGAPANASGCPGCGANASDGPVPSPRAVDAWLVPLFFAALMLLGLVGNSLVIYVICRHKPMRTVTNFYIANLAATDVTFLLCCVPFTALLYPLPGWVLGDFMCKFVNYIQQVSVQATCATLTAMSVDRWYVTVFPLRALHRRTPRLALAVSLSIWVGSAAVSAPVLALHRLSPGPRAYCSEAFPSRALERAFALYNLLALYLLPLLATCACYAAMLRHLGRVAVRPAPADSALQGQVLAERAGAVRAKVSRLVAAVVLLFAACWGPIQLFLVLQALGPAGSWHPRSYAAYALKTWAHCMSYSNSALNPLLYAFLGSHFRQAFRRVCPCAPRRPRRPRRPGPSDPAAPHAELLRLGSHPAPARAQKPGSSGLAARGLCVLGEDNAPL
5-hydroxytryptamine receptor 2A (Homo sapiens), sequence (P28223 whole entry, looked up): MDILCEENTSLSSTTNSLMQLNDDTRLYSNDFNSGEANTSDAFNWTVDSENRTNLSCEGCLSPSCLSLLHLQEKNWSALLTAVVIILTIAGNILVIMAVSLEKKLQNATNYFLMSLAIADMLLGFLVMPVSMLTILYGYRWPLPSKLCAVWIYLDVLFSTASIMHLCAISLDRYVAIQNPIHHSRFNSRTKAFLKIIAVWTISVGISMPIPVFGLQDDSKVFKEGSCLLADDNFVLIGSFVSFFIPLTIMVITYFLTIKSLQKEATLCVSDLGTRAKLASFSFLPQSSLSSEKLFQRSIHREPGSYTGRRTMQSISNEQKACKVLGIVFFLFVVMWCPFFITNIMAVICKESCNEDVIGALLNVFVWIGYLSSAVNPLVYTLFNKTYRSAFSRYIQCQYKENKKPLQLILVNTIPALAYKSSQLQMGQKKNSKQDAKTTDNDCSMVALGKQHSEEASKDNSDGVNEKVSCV
D(2) dopamine receptor (Homo sapiens), sequence (P14416 whole entry, looked up): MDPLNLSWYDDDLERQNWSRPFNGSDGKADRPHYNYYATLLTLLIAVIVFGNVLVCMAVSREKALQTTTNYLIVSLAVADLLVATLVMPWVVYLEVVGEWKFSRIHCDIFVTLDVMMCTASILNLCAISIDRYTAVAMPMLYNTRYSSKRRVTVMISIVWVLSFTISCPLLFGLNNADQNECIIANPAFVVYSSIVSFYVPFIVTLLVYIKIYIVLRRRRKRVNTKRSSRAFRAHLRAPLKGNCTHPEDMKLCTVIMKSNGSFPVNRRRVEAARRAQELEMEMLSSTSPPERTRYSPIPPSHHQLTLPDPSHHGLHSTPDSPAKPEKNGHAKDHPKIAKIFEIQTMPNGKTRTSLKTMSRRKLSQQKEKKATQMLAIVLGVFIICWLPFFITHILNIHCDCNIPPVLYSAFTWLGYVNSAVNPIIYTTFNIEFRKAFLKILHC
Muscarinic acetylcholine receptor M1 (Homo sapiens), sequence (P11229 whole entry, looked up): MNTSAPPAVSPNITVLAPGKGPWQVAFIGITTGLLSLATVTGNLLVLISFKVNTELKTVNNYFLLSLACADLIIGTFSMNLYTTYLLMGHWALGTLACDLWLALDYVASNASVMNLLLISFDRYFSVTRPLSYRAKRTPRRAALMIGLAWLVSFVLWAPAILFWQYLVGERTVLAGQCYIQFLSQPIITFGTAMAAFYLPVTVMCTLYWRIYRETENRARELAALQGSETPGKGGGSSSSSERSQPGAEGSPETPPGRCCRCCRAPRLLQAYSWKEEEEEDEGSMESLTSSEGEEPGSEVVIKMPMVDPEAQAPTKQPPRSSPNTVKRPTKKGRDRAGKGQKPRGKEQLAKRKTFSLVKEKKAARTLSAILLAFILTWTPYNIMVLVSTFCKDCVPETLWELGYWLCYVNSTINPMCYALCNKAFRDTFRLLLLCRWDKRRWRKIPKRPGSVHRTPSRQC
Beta-2 adrenergic receptor (Homo sapiens), sequence (P07550 whole entry, looked up): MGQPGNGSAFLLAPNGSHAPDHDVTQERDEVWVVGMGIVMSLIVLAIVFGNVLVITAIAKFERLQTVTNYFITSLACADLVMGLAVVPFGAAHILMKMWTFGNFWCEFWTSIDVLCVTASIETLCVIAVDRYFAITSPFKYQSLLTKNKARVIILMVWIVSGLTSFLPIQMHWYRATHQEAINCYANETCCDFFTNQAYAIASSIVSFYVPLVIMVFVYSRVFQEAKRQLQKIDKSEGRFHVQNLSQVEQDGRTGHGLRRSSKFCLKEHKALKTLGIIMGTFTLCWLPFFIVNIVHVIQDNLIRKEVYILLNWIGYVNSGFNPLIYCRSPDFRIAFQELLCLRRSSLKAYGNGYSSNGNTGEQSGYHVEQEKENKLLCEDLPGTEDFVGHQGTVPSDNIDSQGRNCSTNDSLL
Gonadotropin-releasing hormone receptor (Homo sapiens), sequence (P30968 whole entry, looked up): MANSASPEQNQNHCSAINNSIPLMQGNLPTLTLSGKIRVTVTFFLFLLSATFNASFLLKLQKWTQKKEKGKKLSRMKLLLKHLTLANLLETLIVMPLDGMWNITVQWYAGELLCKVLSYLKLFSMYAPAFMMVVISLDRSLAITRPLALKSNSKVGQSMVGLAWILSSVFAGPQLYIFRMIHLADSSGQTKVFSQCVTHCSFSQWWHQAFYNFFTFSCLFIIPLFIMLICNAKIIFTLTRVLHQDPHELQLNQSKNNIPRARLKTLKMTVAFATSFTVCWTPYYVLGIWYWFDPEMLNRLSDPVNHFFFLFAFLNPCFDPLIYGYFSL

O=C(O)CSCC(=O)NC1CCSC1=O (centres undefined)
inactive: all assays above

CC(=O)OCCN(CCOC(C)=O)c1ccc(N=Nc2ccc([N+](=O)[O-])cc2C#N)cc1
not listed: [19]
inactive: all other assays above

CC(C#N)(CCC(=O)O)N=NC(C)(C#N)CCC(=O)O (centres undefined)
inactive: all assays above

C=C(C)C(=O)OCCCCCCOC(=O)C(=C)C
inactive: all assays above

CCc1cccc(CC)c1NC(=O)C(=O)O
inactive: all assays above

O=C(/N=N/C(=O)OCc1ccccc1)OCc1ccccc1
inactive: all assays above

C[C@@H](O)[C@H]1C(=O)N2C(C(=O)O)=C(SCCN=CN)C[C@H]12
inactive: all assays above
